# Screens: PubChem BioAssay, National Center for Advancing Translational Sciences (NCATS)
# ALDH1A1 inh – inhibitors of human aldehyde dehydrogenase 1A1 | Potency, µM (titrated, usually from 75.3 µM), for the others: top-dose activity, negative = inhibition, usual class: inhibitors | P00352 | Purified ALDH1A1, NADH fluorescence, propionaldehyde substrate | AID 1030 | 220,000 tested, 7.3% active; active = well fitted inhibition curve with a large enough effect, not every such curve was filed as active; inconclusive = small, poorly fitted or top-dose-only effect, or another doubt; inactive = no such curve, though single readings can be large or run the other way;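 also: plate controls were no enzyme wells and a reference inhibitor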
# Tau fibril FP – tau fibrillization inhibition (FP). P10636. K18 P301L tau heparin fibrillization, Alexa594 FP, 6 h. Potency, µM (top dose mostly 57.7 µM), inactives show top-dose activity, negative = inhibition, actives largely listed as inhibitors. 280,000 tested, 0.39% active. AID 1468; also: nearly all actives have a fitted effect of over 55% in size
# Target sequence (P10636 561-689 P618L limits assumed): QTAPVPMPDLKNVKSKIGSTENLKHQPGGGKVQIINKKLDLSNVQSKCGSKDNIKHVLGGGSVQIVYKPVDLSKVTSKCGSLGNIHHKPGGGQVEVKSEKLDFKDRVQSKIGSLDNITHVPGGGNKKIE
#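 Quantitative HTS format: compounds meet 15 uM recombinant K18 P301L tau and Alexa 594-tau tracer in 100 mM sodium acetate pH 7; 20 uM heparin triggers fibrillization at 37 C over 6 hr; FP gives the signal.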
# Tau fibril ThT – inhibitors of human tau fibril formation, thioflavin T binding. P10636. recombinant tau K18 P301L, heparin-induced fibrillization, ThT fluorescence. Potency, µM (highest dose often 57.4 µM), inactives show top-dose activity, negative = inhibition, actives largely listed as inhibitors. 270,000 tested, 2.1% active. AID 1460; also: nearly all actives have a fitted effect of over 55% in size
#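 Heparin-induced (20 uM) aggregation of recombinant human K18 P301L tau, 15 uM unlabeled with 0.24 uM labeled, pH 7 acetate buffer, 6 hr at 37 C with compound. Fibrils quantified by 30 uM ThT fluorescence after 1 hr ambient incubation.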
# JMJD2E inh – JMJD2E (human) inhibition; B2RXH2; JMJD2E catalytic domain, FDH-coupled NADH fluorescence (FDH is formaldehyde dehydrogenase); Potency, µM (doses to about 57.1 µM), without a hit: at the top dose activity change, negative = inhibition, actives largely listed as inhibitors; 230,000 tested, 1.6% active; active = well fitted inhibition curve with a large enough effect, not every such curve was filed as active; inconclusive = small, poorly fitted or top-dose-only effect, or another doubt; inactive = no such curve, though single readings can be large or run the other way;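 also: 0% = wells with enzyme and -100% = buffer wells without enzyme; nearly all actives have a fitted effect of over 50% in size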
# Target sequence (B2RXH2 1-337 limits assumed): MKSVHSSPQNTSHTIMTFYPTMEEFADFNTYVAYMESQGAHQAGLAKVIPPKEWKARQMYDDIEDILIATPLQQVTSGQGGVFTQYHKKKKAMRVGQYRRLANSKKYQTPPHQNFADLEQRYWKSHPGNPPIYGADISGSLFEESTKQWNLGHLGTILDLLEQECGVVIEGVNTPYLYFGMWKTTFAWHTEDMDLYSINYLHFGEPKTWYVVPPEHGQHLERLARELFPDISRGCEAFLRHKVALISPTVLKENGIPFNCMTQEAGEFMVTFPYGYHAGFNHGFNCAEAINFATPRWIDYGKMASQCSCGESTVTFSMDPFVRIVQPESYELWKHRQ
# Tau fluor cs – counter-screen for tau fibril formation inhibitors; tau K18 P301L Alexa594 fluorescence, heparin fibrillization; Potency, µM (highest dose often 57.7 µM), for the others: top-dose activity change, negative = decrease; 280,000 tested, 0.93% active; also: nearly all actives have a fitted effect of over 55% in size
#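 Human tau K18 P301L (15 uM unlabeled, 0.24 uM Alexa 594-labeled) in 100 mM sodium acetate pH 7 with 20 uM heparin, 6 hr at 37 C. ThT 30 uM added, 1 hr ambient; Alexa 594 FP and total fluorescence read at 555/632 nm.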
# HPGD inh – HPGD (human) dehydrogenase inhibition; P15428; purified HPGD, NADH fluorescence kinetic, PGE2 substrate; Potency, µM, without a hit: at the top dose activity change, negative = inhibition, hits mostly inhibitors; 150,000 tested, 4.3% active; AID 894; active = well fitted inhibition curve with a large enough effect, not every such curve was filed as active; inconclusive = small, poorly fitted or top-dose-only effect, or another doubt; inactive = no such curve, though single readings can be large or run the other way
#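 NADH formation kinetics: reaction with 30 uM PGE2 and 1 mM NAD+ (final), 20 nM enzyme, Tris-HCl pH 8 with Tween 20, after 15 min compound preincubation at room temperature. Fluorescence change, last versus first of five reads.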
# Numbers without * were called inactive; ? = inconclusive; · = not tested or not shown; ! = a repeat was not active; [ ] = dose if it differs, or a comment. Shown are actives, neighbours in structure and some others; about 9.9% of the full set was active somewhere. Unless noted, calls follow the shape of the dose curve; as a rule, active = well fitted curve in the direction sought with a large enough effect; inconclusive = small, poorly fitted or top-dose-only effect, or another doubt; inactive = no such curve, though single readings can be large; an effect the other way counts as inactive or inconclusive. Unless noted, % is scaled to controls: 0 for no effect and ±100 for the full control effect; potency is read from the fitted curve at half-maximal effect.
SMILES,ALDH1A1 inh,Tau fibril FP,Tau fibril ThT,JMJD2E inh,Tau fluor cs,HPGD inh
COc1ccc(CCn2c(NN=C3CCCCC3)nc3c2c(=O)[nH]c(=O)n3C)cc1,·,?,28µM*,?,?,·
Cc1cc(/C=C2\C(=O)NC(=O)N(Cc3ccccc3)C2=O)c(C)n1-c1ccc(Cl)c(C(=O)O)c1,?,?,?,?,-15%,18µM*
O=C1NC(=O)N(c2ccccc2)C(=O)/C1=C/c1ccc2c(c1)Cc1ccccc1-2,?,?,?,?,-13%,·
CCOc1cc(C=C2C(=O)NC(=O)NC2=O)ccc1OS(=O)(=O)c1ccccc1,?,5%,?,?,-7%,13µM*
O=C1NC(=O)N(Cc2ccccc2)C(=O)/C1=C\C=C\c1ccco1,3.2µM*,?,14µM*,-30%,-22%,·
O=C(c1cccc([N+](=O)[O-])c1)C12CN3CN(CN(C3)C1)C2,6%,3%,0%,3%,-1%,·
CCOC(=O)c1c(/N=C/c2c(O)n(-c3ccc(F)cc3)c(=S)[nH]c2=O)sc2c1CCCC2,18µM*,-3%,-15%,1%,-3%,0%
CCOc1cc(/C=C2\C(=O)NC(=O)N(CCc3ccc(F)cc3)C2=O)ccc1O,·,?,·,?,-39%,·
COC(=O)/C=C/C(=O)N[C@@H]1CC[C@@]2(O)[C@H]3Cc4ccc(O)c5c4[C@@]2(CCN3CC2CC2)[C@H]1O5,-8%,1%,5%,·,3%,·
COc1ccc(C(=O)CN2CCOCC2)cc1F,14µM*,-4%,?,7%,-15%,-7%
COc1ccc(C=O)cc1O,?,5%,-3%,11%,0%,-11%
CC(=O)N(O)[C@@H]1c2cc(C#N)ccc2OC(C)(C)[C@H]1O,4%,-2%,-8%,?,-10%,-13%
COC(=O)CC1=C(C(=O)OC)C2(C(=O)Nc3c(C)cccc32)C(C#N)=C(N)O1 (configuration not stated),10µM*,2%,-9%,10%,-9%,-13%
CCCCC/C=C\C/C=C\C/C=C\C/C=C\CCCC(=O)Nc1ccc(O)cc1C,?,15%,?,·,?,?
COC(=O)C1CN(C#N)N(c2ccc(Cl)cc2)C12c1ccccc1-c1ccccc12 (configuration not stated),-6%,?,10µM*,1%,-27%,14µM*
Cc1cccc(N2C(=O)NC(=O)/C(=C/c3ccc([N+](=O)[O-])o3)C2=O)c1,-4%,4%,0%,-2%,2%,13µM*
Nc1cc(Cl)ccc1O,8.9µM*,·,·,·,·,10µM*
Cc1ccc(-n2c(C)cc(/C=C3/C(=O)NC(=O)N(Cc4ccco4)C3=O)c2C)cc1,14µM*,10%,?,-9%,-19%,?
C=CCN1C(=O)/C(=C/c2cc(C)n(-c3cccnc3)c2C)C(=O)NC1=S,?,?,22µM*,-2%,-19%,10µM*
O=C(C[C@H](c1ccccc1)c1c(O)c2ccccc2oc1=O)c1ccccc1,2%[13.5 µM],·,·,·,·,-5%
Cn1cc(NC(=O)CCl)cn1,18µM*,-2%,9%,-5%,5%,·
C=CCc1ccc(O)c(OC)c1,14µM*!,-2%,-6%,1%,-7%,2%
O=C1NC(=O)N(Cc2ccc(F)cc2)C(=O)/C1=C/c1cccs1,28µM*,?,?,-13%,-20%,·
Cc1noc(C)c1C(=O)N1CCC[C@@]2(CCN(CC(C)C)C2)C1,-7%,·,·,·,·,3%
